Screening results deposited in PubChem BioAssay by National Center for Advancing Translational Sciences (NCATS).
12-hLO inh: inhibitors of human 12-lipoxygenase (ALOX12) | purified 12-hLO, xylenol orange hydroperoxide absorbance | Potency, µM (series often up to 57.1 µM), actives largely listed as inhibitors | 150,000 tested, 0.12% active; further: nearly all actives have a fitted effect of over 55% in size
Target sequence (P18054 whole entry, looked up): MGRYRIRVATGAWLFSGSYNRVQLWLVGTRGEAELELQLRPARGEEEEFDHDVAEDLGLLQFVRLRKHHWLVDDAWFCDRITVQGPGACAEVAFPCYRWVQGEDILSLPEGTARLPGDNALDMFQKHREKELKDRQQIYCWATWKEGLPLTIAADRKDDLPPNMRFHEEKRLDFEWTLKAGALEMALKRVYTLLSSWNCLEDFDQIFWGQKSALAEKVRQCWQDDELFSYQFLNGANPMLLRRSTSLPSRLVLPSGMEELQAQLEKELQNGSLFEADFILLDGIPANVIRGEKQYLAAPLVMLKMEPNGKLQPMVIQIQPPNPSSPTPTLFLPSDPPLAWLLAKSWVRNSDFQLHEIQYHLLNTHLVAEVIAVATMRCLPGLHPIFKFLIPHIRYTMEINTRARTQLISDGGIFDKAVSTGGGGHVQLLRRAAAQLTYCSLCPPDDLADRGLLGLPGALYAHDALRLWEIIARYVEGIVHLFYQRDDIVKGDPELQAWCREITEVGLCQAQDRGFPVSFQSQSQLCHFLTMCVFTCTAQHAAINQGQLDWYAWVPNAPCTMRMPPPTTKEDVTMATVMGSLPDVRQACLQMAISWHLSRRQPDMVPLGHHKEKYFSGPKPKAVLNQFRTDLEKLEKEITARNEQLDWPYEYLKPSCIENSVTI
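Xylenol orange chromogenic assay: hydroperoxide from 12hLO oxidises Fe(II), giving red-shifted Fe(III)-XO absorbance. Conditions: 150 nM enzyme, 40 uM arachidonic acid, 25 mM Hepes pH 7.0, 0.01% Triton X-100, 30 min, room temperature.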
15-hLO-2 inh: blocks human 15-lipoxygenase 2 activity; O15296; purified 15hLO-2, xylenol orange hydroperoxide absorbance; Potency, µM (top dose mostly 57.1 µM), most hits filed as inhibitors; 110,000 tested, 0.56% active; AID 881; further: nearly all actives have a fitted effect of over 60% in size
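Read-out: hydroperoxide product oxidises ferrous iron, measured as xylenol orange complex via the 573-to-405 nm absorbance ratio after 30 min. Reaction: 50 nM enzyme, 15 min compound preincubation, 45 uM arachidonic acid, 90 min RT, Hepes pH 7.5 with Triton X-100.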
A number is an active result; n = inactive; u = inconclusive; x = not tested or not shown; ! = repeats disagree; [ ] = dose if it differs, or a comment. This excerpt belongs to a sample that is enriched for hits. The call rests on the fitted dose curve; in most records, active means well fitted curve in the direction sought with a large enough effect; inconclusive means small, poorly fitted or top-dose-only effect, or another doubt; inactive means no such curve, though single readings can be large; an effect the other way counts as inactive or inconclusive.

SMILES	12-hLO inh	15-hLO-2 inh
COc1ccc(Oc2ncc3nc(-c4cn(C)c5ccccc45)c(=O)n(C)c3n2)cc1	x	n
NCCC[C@@H](CC(=O)N[C@@H]1CCNC[C@H]1C(=O)N[C@H](CC(=O)N[C@@H](CCC(=O)O)CC(=O)O)Cc1c[nH]c2ccccc12)NC(=O)C[C@H](Cc1ccccc1)NC(=O)[C@@H]1CNCC[C@H]1N	n	x
CC(C)N=c1scc(-c2ccco2)n1/N=C/c1ccc(O)c(O)c1	u	13µM
O=[N+]([O-])c1cc(C(F)(F)F)ccc1NCCCCNS(=O)(=O)c1ccc(Cl)cc1	n	x
C=CCCC	n	n
NC(=S)NNC(=O)Nc1ccc(Cl)c(Cl)c1	n	x
CC(C)(C)NC[C@@H](O)c1ccc(O)c(CO)n1	n[11.4 µM]	n[11.4 µM]
Cc1ccc(S(=O)(=O)Oc2ccc(N=Nc3ccc(-c4ccc(N=Nc5c(O)ccc6cc(S(=O)(=O)O)cc(S(=O)(=O)O)c56)c(C)c4)cc3C)cc2)cc1	u	3.2µM
CC1=C(C(=O)Nc2ccc([N+](=O)[O-])cc2)C(c2cccc(C(F)(F)F)c2)NC(=S)N1c1ccccc1 (centres undefined)	22µM	u
FB(F)F	n	n
OCCN(C=NC1=NN(c2cccc(C(F)(F)F)c2)CC1)CCO	n	25µM
O=C(/C=C/c1ccc(O)c(O)c1)O[C@@H](C(=O)O)[C@@H](OC(=O)/C=C/c1ccc(O)c(O)c1)C(=O)O	n	n
CC1(C)C(C(=O)O)N2C(=O)CC2S1(=O)=O (centres undefined)	n[0.00818 µM]	n[0.0915 µM]
O=C1C2C3C=CC(CO)(O3)C2C(=O)N1c1ccc(-c2ccccc2)cc1 (centres undefined)	u	0.4µM
CN1CC[C@@]2(CCN3CCc4c(oc5ccccc45)[C@@H]3C2)N(C)C1=O	n	n
COc1ccc(-c2nc3c(c4c2C[C@H](c2ccccc2)OC4)CN(S(=O)(=O)c2ccc4c(c2)OCCN4C)CC3)c(C)c1	n[11.4 µM]	x
Cc1ccc(-c2cc(C(=O)N3CCN(c4ccc(F)cc4)CC3)c3ccccc3n2)o1	n	13µM
CC(C)(C)C(=O)NCC12C=CC(O1)C1C(=O)N(c3ccccc3)C(=O)C12 (centres undefined)	n	x
CCN(C=NC1=NN(c2cccc(C(F)(F)F)c2)CC1)CC	n	x
CCOC(=O)Cc1csc(NC(=O)c2sc3nc4ccc(CC)cc4cc3c2N)n1	10µM	n
COC(=O)CCC(C)C1CCC2C3C(C[C@H](O)C12C)C1(C)CC[C@@H](O)CC1C[C@H]3O (some centres undefined)	n	n
c1ccc(CN2COc3c(ccc4c5c(ccc34)CN(Cc3ccccc3)CO5)C2)cc1	n[11.4 µM]	n[11.4 µM]
Cc1cc(=S)[nH]c2ccccc12	n	u
COc1ccc(-c2nc3cnc(N(C)C)nc3n(C)c2=O)cc1	x	n
O=c1c(O)c(-c2ccc(O)c(O)c2)oc2ccccc12	u	13µM
SMILES	12-hLO inh	15-hLO-2 inh
CCOC(=O)Cc1csc(NC(=O)c2sc3nc4cc(C)ccc4cc3c2N)n1	n	x
Cc1cc(C)cc(C(=O)NC(=S)Nc2ccc3c(c2)OCCO3)c1	n	x
COc1ccccc1N1C(=O)CC(Nc2ccc(N3CCOCC3)cc2)C1=O (centres undefined)	u	n
CCOC(=O)Nc1ccc2c(c1)Nc1ccccc1S2	n	13µM
COc1ccccc1NC(=S)NC(=O)C(C)(C)C	13µM	n
CCCC(=O)OC1(C(=O)CO)CCC2C3CCC4=CC(=O)CCC4(C)C3C(O)CC21C (centres undefined)	n[0.00818 µM]	n[0.0915 µM]
CC(C)(C)c1cc(C(c2cccnc2)N2CCN(CCO)CC2)cc(C(C)(C)C)c1O (centres undefined)	n	n
OCCN1CCN(C(c2cccs2)c2ccc3cccnc3c2O)CC1 (centres undefined)	14µM	n
Cc1cccc(NC(=S)/N=C(\N)Nc2nc(C)c3ccccc3n2)c1	7.9µM	x
C=Cc1c(C)/c2[n-]/c1=C\c1[n-]c(c(CC)c1C)/C=c1\[n-]c3c(c1C)C(=O)C(C(=O)[O-])C=3c1[n-]c(c(C)c1CCC(=O)[O-])\C=2.[Cu].[Na+].[Na+] (centres undefined)	u	7.9µM
O=C(NC(=S)Nc1ccc(N2CCCCC2)c(Cl)c1)c1ccc2c(c1)OCCO2	u	10µM
CC(C)(C)c1ccc(O)c(/C=N\O)c1	n	n
N#Cc1ccc(CN2CCCC3(CCNCC3)C2)cc1	n	n
O=C1C[C@H]2C(=O)[C@@H]1[C@@H](C(=O)O)[C@H]2C(=O)O	n[11.4 µM]	n[11.4 µM]
COc1ccc(-c2c(N)nnc3c2[nH]c2ccccc23)cc1OC	n	n
COc1ccc(Br)cc1C1CC(=O)N2CN(Cc3ccccc3)CSC2=C1C#N (centres undefined)	n	u
COc1ccc(S(=O)(=O)Nc2ccccc2C(=O)O)cc1	n	x
Cc1ccccc1NC(=O)CN1C(=O)S/C(=C\c2cccn2-c2cccc(C(=O)O)c2)C1=O	n	25µM
CC(=O)c1ccc(N2CCN(C(=O)c3cc(-c4ccc5c(c4)OCO5)nc4ccccc34)CC2)cc1	n	n
